HT1080NT lethal = kills 2HG-producing HT-1080-NT fibrosarcoma cells; Potency, µM (series often up to 46.1 µM), without a hit: at the highest dose activity, negative = less viability, actives largely listed as cytotoxic; hit rate 1.6% among 360,000; HT-1080-NT fibrosarcoma viability, CellTiter-Glo ATP luminescence, 48 h;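 further: NT is the 2HG producing partner of a matched IDH1 knockdown line; 0% = DMSO-treated cells and -100% = media-only wells without cells; nearly all actives have a fitted effect of over 55% in size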
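750 cells/well, RPMI + 5% FBS; 2 h settle, compound pin-transfer, 48 h at 37 degrees C. CellTiter-Glo 10 min RT, luminescence. Normalized to DMSO and media-only wells.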
KB-V1 MDR tox = kills drug-selected multidrug resistant KB-V1 cells | KB-V1 MDR cells viability, CellTiter-Glo, 72 h | Potency, µM (top dose mostly 46.1 µM), usual class: cytotoxic | hit rate 3.4% among 400,000 | AID 1347076; further: nearly all actives have a fitted effect of over 60% in size
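KB-V1 cells (P-gp-expressing MDR subline of KB-3-1) in phenol-red-free DMEM with 10% FBS were exposed to library compounds over a concentration series for 72 h at 37 degrees C. Viability read by CellTiter-Glo luminescence; concentration-effect curves fitted after normalization.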
TDP1 cell CPT = DT40-hTDP1 cell growth loss with CPT; chicken DT40 Tdp1-/-;hTDP1 cells + 20 nM CPT, ATP luminescence, 48 h; Potency, µM (titrated, usually from 46.2 µM), for inactives: at the highest dose activity change, negative = growth inhibition, usual class: inhibitors; hit rate 12% among 420,000; further: nearly all actives have a fitted effect of over 55% in size
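Chicken DT40 Tdp1-/- cells stably complemented with human TDP1 were seeded at 400 cells/well in medium containing 20 nM camptothecin, exposed to pin-transferred compounds, and grown at 37 °C for at least 48 hr. Viability was read as ATP luminescence.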
HT1080 IDH1KD tx = HT-1080 IDH1 knockdown cell toxicity (counter line). AID 686971. Potency, µM (series often up to 46.1 µM), for inactives: at the highest dose activity, negative = toxicity, most hits filed as cytotoxic. hit rate 2% among 360,000. HT-1080 IDH1 knockdown viability, ATP luminescence, 48 h;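 further: 0% = DMSO wells and -100% = cell-free medium wells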
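After a 2 h attachment period, IDH1KD HT-1080 cells took pin-transferred compound for 48 h at 37 °C; ATP-based luminescence after 10 min room-temperature reagent incubation reported viability.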
DT40 TDP1 no CPT = qHTS for Inhibitors of human tyrosyl-DNA phosphodiesterase 1 (TDP1): qHTS in cells in absence of CPT. Potency, µM (doses to about 46.2 µM), without a hit: at the top dose activity change, negative = growth inhibition, usual class: inhibitors. hit rate 15% among 420,000. DT40 Tdp1-/- hTDP1 cells, no CPT, ATP luminescence, 48 h. AID 686978, 2013; further: nearly all actives have a fitted effect of over 55% in size
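A cellular qHTS used chicken DT40 cells lacking endogenous Tdp1 but carrying stably transfected human TDP1. Compounds were applied without camptothecin, and cell growth kinetics were judged by ATP-dependent luminescence after ≥48 hr.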
KB-3-1 tox = KB-3-1 parental cell cytotoxicity; KB-3-1 viability, CellTiter-Glo ATP luminescence, 72 h; Potency, µM (top dose mostly 46.1 µM), most hits filed as cytotoxic; hit rate 1.4% among 400,000; further: nearly all actives have a fitted effect of over 60% in size
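Luminescent ATP read-out (CellTiter-Glo) measures survival of drug-naive KB-3-1 cells after 72 h compound exposure at 37 °C. Titration series was screened from lowest to highest concentration, with DMSO vehicle plates as background controls.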
An asterisk follows results filed as active; i = inactive; ? = inconclusive; . = no result given; [ ] = dose if it differs, or a comment. Most compounds without a hit are left out; they make up all but 19% or so of the library. The call rests on the fitted dose curve; in most records, active means well fitted curve in the direction sought with a large enough effect; inconclusive means small, poorly fitted or top-dose-only effect, or another doubt; inactive means no such curve, though single readings can be large; an effect the other way counts as inactive or inconclusive. Unless noted, on the % scale 0 is the no-effect control and ±100 the full control effect; potency means the concentration at half of the fitted maximal effect.

SMILES	HT1080NT lethal	KB-V1 MDR tox	TDP1 cell CPT	HT1080 IDH1KD tx	DT40 TDP1 no CPT	KB-3-1 tox
O/N=C/c1ccccc1OCc1ccccc1Cl	?	i	1%	-14%	-18%	i
CCOc1ccc(N(CC)S(=O)(=O)N2CCCC(C(=O)Nc3ccc(OC)c(OC)c3)C2)cc1 (centres undefined)	.	i	?	.	?	i
Cc1c(Cl)cccc1NC(=O)c1ccc2c(c1)CCN2S(=O)(=O)c1ccccc1	.	i	?	.	?	i
COc1ccc(CNC(=O)C(C)N(C)Cc2cccc(F)c2)cc1 (centres undefined)	-2%	i	?	-1%	-26%	i
CCOC(=O)c1sc2ccc(S(=O)(=O)N3CCOCC3)cc2c1N	1%	i	?	1%	-25%	i
COC(=O)c1cc(=O)n(CCc2ccccc2F)c(=Nc2ccc(F)c(Cl)c2)s1	21µM*	i	15µM*	18µM*	8.2µM*	?
O=C(COc1ccc2c3c(c(=O)oc2c1)CCCC3)NCCCN1CCOCC1	2%	i	-8%	14%	4%	i
CCOc1ccc(-c2noc(-c3csc([C@@H]4C[C@H](O)[C@@H](CO)O4)n3)n2)cc1	-6%	i	?	-16%	23µM*	i
CC1CCCC(C)N1CCCNC(=O)c1cc2c(s1)-c1ccccc1OC2 (centres undefined)	?	i	?	21µM*	?	i
NCCN1C(=O)c2ccccc2C1(O)c1ccc(Cl)cc1 (centres undefined)	.	.	?	.	13µM*	.
CCOC(=O)C1=CN(CC2CCCO2)C=C(C(=O)OCC)C1c1ccccc1C(F)(F)F (centres undefined)	?	i	?	14%	18µM*	i
O=C(Nc1ccc2oc(=O)ccc2c1)c1ccc(-c2ccccc2[N+](=O)[O-])o1	18µM*	i	1%	?	?	i
Cc1ccc(NC(=O)c2ccc(CNS(=O)(=O)c3cccc(C(F)(F)F)c3)cc2)cc1	8%	?	-4%	8%	-8%	i
COC(=O)c1c(NC(=O)COC(=O)c2ccccc2O)sc2c1CCCCC2	4%	?	13%	2%	-16%	i
COc1cccc(-n2ccnc2SCC(=O)Nc2ccccc2)c1	8%	i	5.8µM*	4%	8.2µM*	i
N#Cc1nc(N2CCCCC2)nc(N2CCCCC2)n1	.	i	?	.	13µM*	i
O=C(N/N=C/c1cccc(Oc2ccccc2)c1)c1cccc(O)c1	?	i	?	21µM*	?	?
c1ccc(CSc2nccc(-c3ccco3)n2)cc1	15%	i	-28%	9%	?	i
C=CCN(c1ccccc1)S(=O)(=O)c1cccc(C(=O)Nc2nnc(SCC)s2)c1	-13%	i	?	-23%	?	?
COc1ccc(SCCN2CC[C@@H](C(C)(C)C)CCC2=O)cc1	0%	?	?	-4%	16µM*	i
COc1ccc(/C=C/C(=O)Nc2cccc(S(=O)(=O)NC3=NCCCCC3)c2)c(OC)c1	9%[9.24 µM]	i	16µM*	5%	12µM*	i
CCOc1ccccc1C(=O)Nc1ccc2nc(N3CCN(c4ncccn4)CC3)cc(C)c2c1	?	8.2µM*	18µM*	?	9.2µM*	15µM*
O=C(c1ccccc1)c1ccccn1	2%	i	-2%	8%	-2%	i
CCCCCOc1ccc(OC(=O)c2ccncc2)cc1	-13%	i	12µM*	?	13µM*	i
